Test results as given in ChEMBL document CHEMBL3988442, “University of Dundee, Small-Polar-MMV Screening Library” (2021).
About 13,000 (27%) of roughly 48,000 compounds showed an effect of 50% or more. This is one part of the list.

Each molecule was assayed on Wolbachia pipientis (assay: Anti-Wolbachia Cell-Based Screen). Settings: 5 µM.
Assay type: functional
Parameters: scale not given: in the data most compounds retested in dose-response had high values

SMILES	Percent Effect [%]
O=C1CCC(C(=O)NCCOc2cccc(Cl)c2Cl)CN1 (stereo unspecified)	-0.2416
O=C(CCOc1cccc(Cl)c1)N1CCN(c2cnccn2)CC1	103.8
Cc1nc(N)c2ccc(C3CCCCN3)nc2n1.Cl (stereo unspecified)	107.4
OCCOc1ccc(NCc2cccnc2)cn1	7.993
O=S(=O)(C1CC1)N1CCC2(COCc3cnc(N4CCOCC4)nc32)C1 (stereo unspecified)	-0.8991
COc1ccc2cc(C3CN(C(=O)CN4CCCC4)CCO3)ccc2c1 (stereo unspecified)	0.8606
Cc1ccc(-c2nc(CN3CCN(CCO)CC3)co2)cc1	88.55
CN(C)c1cc2c(nn1)CCN(C(=O)Cc1noc3ccccc13)C2	12.15
Cc1nc(NC(=O)C(C)S(C)(=O)=O)sc1Cc1ccc(F)cc1 (stereo unspecified)	3.284
COc1cccc(-c2n[nH]cc2C(=O)NC(C)c2n[nH]c(C)n2)c1 (stereo unspecified)	6.595
COCC1COCCC12CCN(S(=O)(=O)c1ccccc1C)CC2 (stereo unspecified)	121.7
COc1ncccc1CNC(=O)c1csc(Br)c1	-3.895
CO[C@H]1CCN(S(=O)(=O)c2cn(C)cn2)[C@H]1Cc1cccnc1.O=C(O)C(F)(F)F.O=C(O)C(F)(F)F	-4.938
COC[C@]12COC[C@H]1CN(Cc1ccc3c(c1)OCO3)C2.O=C(O)C(F)(F)F	110.8
CN(C)CCNC(=O)c1ccccc1NC(=O)c1cc(Cl)ccc1Cl	115.7
Cc1ncc(CNCC2CCC(C(N)=O)CC2)n1-c1ccccc1 (stereo unspecified)	-1.319
Clc1ccccc1-c1nc(CNC2CCc3ncnn3C2)cs1 (stereo unspecified)	-2.283
CCc1nc(CC(=O)NC(C#N)CC(C)C)cs1 (stereo unspecified)	0.9973
CNS(=O)(=O)c1cccc(C(C)NCc2cccc(O)c2)c1 (stereo unspecified)	-12.85
Cc1nnc2n1CCN(C(=O)c1cc(Cl)c(Cl)n1C)C2	-5.044
O=C(NC1CC1)C1CCc2nnc(-c3cccnc3)n21 (stereo unspecified)	102.7
Cc1cnn(Cc2cc(F)ccc2F)c1NC(=O)C1CCOCC1	-4.081

SMILES	Percent Effect [%]
O=C(NCc1ccoc1)Nc1ccc(CN2CCOC2=O)cc1	-1.544
Cc1cc(C)cc(NC(=O)CN2CCCC(n3cncn3)C2)c1 (stereo unspecified)	8.702
CC(C)c1nccn1-c1cncc(C2CCCN(C3CCCCC3)C2)n1 (stereo unspecified)	98.48
CCCN1CCCn2c(nc(CNC(=O)c3nccn3C)cc2=O)C1.O=C(O)C(F)(F)F	-4.018
CC1CCN(C(=O)c2cn(-c3cc(N4CCOCC4)ncn3)cn2)CC1	4.259
Cc1c(C)n(Cc2ccncc2)c2nc3c(c(N)c12)CCCCC3	23.97
NC(=O)COc1ccc(CN2CCC3(CC2)[C@H](O)C[C@@H]3O)cc1Cl	17.24
CC(=O)N1CC2(CCN(C(=O)c3ccc4c(c3)OCCO4)CC2)C1	-3.523
CNC(=O)NCC1CCC2(CCN(C(=O)c3ccccn3)CC2)CO1.O=C(O)C(F)(F)F (stereo unspecified)	105.2
CC(C)CN1CCN(S(=O)(=O)c2cn(C)cn2)[C@H]2CS(=O)(=O)C[C@H]21	-0.9827
COC(=O)c1ccc(CNCc2ccn(C)n2)cc1	138.6
O=c1cc(-c2ccccc2)nc2n1CCCCC2	110.3
COCCNc1ncc(-c2cccc(F)c2)c(-c2nccn2C)n1	111.1
O=C(CN1CCN(C(=O)c2cccc(-c3ccoc3)c2)CC1)C1CC1	-1.743
COc1ccccc1CNC(=O)Cn1ncc2c1c(C)nn2C	14.16
Cc1cnccc1N1CCCN(C(=O)CCc2n[nH]c(C)c2C)CC1	-9.911
OCCOc1cc(F)ccc1NCc1nc(-c2ccoc2)no1	-6.724
c1cc(CN2CCc3nc(N4CCOCC4)nc(NC4CC4)c3C2)co1	2.456
O=C(NCc1cscn1)NC1CCN(c2ncccc2Cl)C1 (stereo unspecified)	-8.414
COc1ccc(CNC(=O)NCc2ccc(C(N)=O)cc2)cn1	4.713
Cn1cc(C(=O)NCc2ccc(N3CCNC(=O)C3)c(F)c2)cn1	-29.09
CCOCC1CN(C)Cc2cnn(CC3CCCC3)c21.O=C(O)C(F)(F)F.O=C(O)C(F)(F)F (stereo unspecified)	4.173

SMILES	Percent Effect [%]
O=C(CCNC(=O)c1cccc(OC(F)F)c1)Nc1cccnc1	104.3
CN(CC1CCCCO1)c1nncc(-c2cccc(F)c2)n1 (stereo unspecified)	-2.947
O=c1cc2c(nn1CN1CCN(c3cccc(Cl)c3)CC1)CCC2	-5.597
CC(CCNC(=O)NCCNc1cnccn1)c1ccccc1 (stereo unspecified)	0.7277
CCn1cnnc1CNC(=O)NC(C)C(C)C (stereo unspecified)	-4.455
Cc1nc2ccc(S(=O)(=O)Nc3c(C)nn(CC(=O)O)c3C)cc2s1	96.05
Cc1nc(CN2CCN(Cc3ccoc3)Cc3cccnc32)cs1.O=C(O)C(F)(F)F.O=C(O)C(F)(F)F.O=C(O)C(F)(F)F	3.214
CC(C)c1nc(CN(C)C2CCN(Cc3nnc(C4CC4)o3)C2)no1 (stereo unspecified)	123.9
CCOc1ccc(CN2CC[C@](C)(O)C(C)(C)C2)cn1	-8.073
CC(=O)NCCc1ccc(S(=O)(=O)N(CC(C)C)C(C)C)s1	-14.51
COc1ncccc1CNc1cc(N2CCCC2CO)ncn1 (stereo unspecified)	0.4879
CC(C)Nc1nc(-c2ccccc2)nc2c1CCN(C(=O)C1CC1)CC2.O=C(O)C(F)(F)F	99.02
CCOc1cc2c(cc1C(=O)O)CCC2	-16.22
O=C(c1cccc(F)c1)N1CCc2ncc(Cn3cccn3)n2CC1	90.68
Cc1cc(C)c2nc(CN3CCOCC(O)C3)cc(O)c2c1 (stereo unspecified)	-68.16
Cc1cn2c(n1)CCC(NC(=O)CCn1ccnn1)C2 (stereo unspecified)	-2.127
O=C(O)C1(Oc2cccc(F)c2)CCN(c2ccncc2)CC1	-29.88
Cc1cc(=O)n(CC(=O)Nc2ccc(C(N)=O)cc2)nc1C	4.74
COCCn1ccnc1C1CCCN(C(=O)c2cc(F)cc(F)c2)C1 (stereo unspecified)	83.8
CCOC(=O)CC1CCCCN1C(=O)c1cnc(C)cn1 (stereo unspecified)	6.285
COC(=O)c1ccc(CNC(=O)Nc2ccc(=O)n(C)c2)cc1	12.29
Cc1ncccc1NC(=O)[C@@H]1CCO[C@@H]2CCN(c3ccccc3)C[C@@H]21.O=C(O)C(F)(F)F.O=C(O)C(F)(F)F	108.5

SMILES	Percent Effect [%]
CCc1noc(CN(CCc2ccccc2)C2CCN(C)CC2)n1	1.802
COc1cccc(CNC(=O)CC2CSc3nc(C)c(C)c(=O)n32)c1 (stereo unspecified)	131.7
Brc1ccc(CNCc2nnc3n2CCC3)s1.Cl	7.308
COc1c(CNC(C)C(=O)NC2CCCC2)c(C(C)C)nn1C (stereo unspecified)	-36.61
CCc1nc(CN(C)C2CCN(CCn3cc(C#N)cn3)C2)no1 (stereo unspecified)	10.97
Cc1cnn(CC2CCCN2C(=O)CCc2ccc3c(c2)OCO3)c1 (stereo unspecified)	126.1
COCCc1noc(Cn2ccc3ncccc3c2=O)n1	-12.09
CCN(C)S(=O)(=O)N1CCCC(CO)(CC=C(C)C)C1 (stereo unspecified)	-20.38
Cc1nc(CN(C)C2CCN(CC3CCC3)C2)no1 (stereo unspecified)	98.61
CCc1n[nH]c(C2CN(C(=O)CCc3cccs3)CCO2)n1 (stereo unspecified)	3.606
COCCN1C[C@H]2CN(Cc3cccc(OC)c3)CCN2C1=O	-3.935
CCN1C(=O)C2(CCOCC2)c2cc(NC(=O)c3cnoc3C)ccc21	-1.334
O=C(NCC(=O)N1CCCCC1)c1ccc(Cl)cc1I	-12.84
Cc1ccc(CNC(=O)Nc2nnc(C)s2)cn1	3.385
Fc1cccnc1N1CCC(NCc2cccc3cn[nH]c23)C1 (stereo unspecified)	4.996
CN(Cc1ccc(CCC(C)(C)O)cc1)Cc1cccnc1	-22.62
O=C1CC(N(C(=O)CCc2cc(F)ccc2F)C2CC2)C(=O)N1 (stereo unspecified)	101
Cc1nn(C)c(C)c1S(=O)(=O)NCC(C)(O)c1ccc2c(c1)OCO2 (stereo unspecified)	12.95
Cc1nc(C2CCCN(c3ncc(Br)cn3)C2)no1 (stereo unspecified)	-7.201
CN(C)c1ncc(CNC(=O)Nc2ccccc2C(F)(F)F)n1C	9.124
CCCN1CCC(NN2CCN(C)CC2)CC1	6.891
Cc1occc1CNC(=O)C1(C)CCCN(C(=O)c2ccccc2)C1 (stereo unspecified)	10.24

SMILES	Percent Effect [%]
Cc1nc(C)n(CC(C)C(=O)N2CCC(CN3CCOCC3)CC2)n1 (stereo unspecified)	-24.3
Cn1ccnc1SCCNC1CCN(c2nc3ccccc3s2)CC1	0.5729
CN(Cc1csc(-c2cccs2)n1)Cc1cccnc1N	16.69
CCOc1cc(/C=C/c2ncc(C(=O)O)s2)cc(Br)c1OC	120.5
COc1ccc(S(=O)(=O)N2CC(CC(=O)O)c3ccccc32)cc1 (stereo unspecified)	-7.807
Cc1nn(C)c(N(C)C)c1CNCc1cccnc1OC(C)C	107.9
O=C(O)C(c1ccc2c(c1)OCCO2)N1CCCC1 (stereo unspecified)	10.75
O=C(Nc1ccnc(OC2CCOC2)c1)c1cc(F)ccc1F (stereo unspecified)	-0.1893
Cc1nc(C)n(CC2CCCN(Cc3ccc4c(c3)OCCO4)C2)n1 (stereo unspecified)	92.75
O=C(CN1CCCCC1C1OCCO1)Nc1ccc(F)c(F)c1 (stereo unspecified)	-7.301
Cc1cc(NC(=O)CN2CCCC2c2noc(C3CC3)n2)on1 (stereo unspecified)	2.122
CCc1n[nH]c(C2CN(C(=O)c3ccnc(C)n3)CCO2)n1 (stereo unspecified)	98.73
CSCC(=O)Nc1ncn(Cc2cccc(Br)c2)n1	13.99
CC(=O)NCC[C@H]1CC(C)(C)Oc2ccccc21	133.5
O=C(NCc1nnc2n1CCCC2)c1ccc(C2CCCO2)s1 (stereo unspecified)	101.2
COc1ccccc1[C@@H]1CN(Cc2ccc3nsnc3c2)C[C@H]1C(=O)O	-7.505
CCN(CC)S(=O)(=O)c1ccc(CNC(=O)c2cc(C)on2)cc1	15.58
O=S(=O)(NCCNc1ccc(-n2cccn2)nn1)c1ccccc1	-3.314
